# Test results: PubChem BioAssay (NCATS)
# Where “and” joins values, the source holds several entries; their conditions need not be identical. Equal values may be shown once. Calls of active or inactive are those of the source. The call rests on the fitted dose curve.
# Molecular target: Catechol O-methyltransferase (Homo sapiens) (UniProt P21964)
# Experiment: Confirmatory Screen for Target Class Profiling of Small Molecule Inhibitors of Methyltransferases (AID 1745852); on activity change, negative = inhibition: on the % scale 0 is the no-effect control and ±100 the full control effect
# Details: MTase-Glo luminescence, SAH detection, recombinant enzyme; measured here: COMT max response; stronger effect = lower value
# Potency means the concentration at half of the fitted maximal effect.
# Catechol O-methyltransferase (Homo sapiens), sequence (P21964 whole entry, looked up): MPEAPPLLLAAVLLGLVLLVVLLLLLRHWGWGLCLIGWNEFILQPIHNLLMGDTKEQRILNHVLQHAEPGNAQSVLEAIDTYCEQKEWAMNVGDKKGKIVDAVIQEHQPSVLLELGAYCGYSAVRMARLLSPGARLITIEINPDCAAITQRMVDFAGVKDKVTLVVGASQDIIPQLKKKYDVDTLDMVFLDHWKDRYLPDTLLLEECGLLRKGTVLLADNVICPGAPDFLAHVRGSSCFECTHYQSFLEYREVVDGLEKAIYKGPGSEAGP
row,SMILES,activity
1,CC(C)c1cc(-c2n[nH]c(=O)n2-c2ccc3c(ccn3C)c2)c(O)cc1O,-27.7%
2,CNC(=O)CN1CCC(Oc2cc3c(Nc4cccc(Cl)c4F)ncnc3cc2OC)CC1,-36%
3,O=C(O)C1(Cc2cccc(Nc3nccs3)n2)CCC(Oc2cccc(Cl)c2F)CC1 (configuration not stated),-35%
4,Cn1c(CNc2ccc(C(=N)N)cc2)nc2cc(C(=O)N(CCC(=O)O)c3ccccn3)ccc21,-2.15%
5,CCS(=O)(=O)c1cccc(-c2cc(C(=O)NC3CCN(C)CC3)c(C)c3[nH]c4ncc(C)cc4c23)c1,-16.8% and -13.7%
6,CN1CCC(CNc2ccc3ncc(-c4cccc(OC(F)(F)F)c4)n3n2)CC1,-52.2%
7,CCn1cc(-c2ccnc3[nH]c(-c4cccc(CN(C)C)c4)cc23)c(-c2ccc(NC(=O)N(C)C)cc2)n1,-5.39% and -8.37%
8,O=C(c1ccc(Nc2nccc(-c3cc4ccccc4s3)n2)cc1)N1CCC(N2CCCC2)CC1,-18.2%
9,Cc1coc2c1C(=O)C(=O)c1c-2ccc2c1CCCC2(C)C,-26.5%
10,C=CCn1c(=O)c2cnc(Nc3ccc(N4CCN(C)CC4)cc3)nc2n1-c1cccc(C(C)(C)O)n1,-20.7%
11,NC1(Cc2ccc(Cl)cc2)CCN(c2ncnc3[nH]ccc23)CC1,-4.59%

# Molecular target: Guanidinoacetate N-methyltransferase (Homo sapiens) (UniProt Q14353)
# Experiment: as above
# Details: MTase-Glo luminescence, SAH detection, recombinant enzyme; activity change, negative = inhibition: at 57.3 µM (top of the series) unless noted
SMILES,Potency,"activity change, negative = inhibition [%]"
CC(C)c1cc(-c2n[nH]c(=O)n2-c2ccc3c(ccn3C)c2)c(O)cc1O,30.4 µM (active),
CNC(=O)CN1CCC(Oc2cc3c(Nc4cccc(Cl)c4F)ncnc3cc2OC)CC1,42.9 µM (active),
O=C(O)C1(Cc2cccc(Nc3nccs3)n2)CCC(Oc2cccc(Cl)c2F)CC1 (configuration not stated),42.9 µM (active),
Cn1c(CNc2ccc(C(=N)N)cc2)nc2cc(C(=O)N(CCC(=O)O)c3ccccn3)ccc21,,1.99
CCS(=O)(=O)c1cccc(-c2cc(C(=O)NC3CCN(C)CC3)c(C)c3[nH]c4ncc(C)cc4c23)c1,18.8 µM (active),-3.37
CN1CCC(CNc2ccc3ncc(-c4cccc(OC(F)(F)F)c4)n3n2)CC1,30.4 µM (active),
O=C(c1ccc(Nc2nccc(-c3cc4ccccc4s3)n2)cc1)N1CCC(N2CCCC2)CC1,,-6.01
Cc1coc2c1C(=O)C(=O)c1c-2ccc2c1CCCC2(C)C,24.1 µM (active),
C=CCn1c(=O)c2cnc(Nc3ccc(N4CCN(C)CC4)cc3)nc2n1-c1cccc(C(C)(C)O)n1,,-6.72
NC1(Cc2ccc(Cl)cc2)CCN(c2ncnc3[nH]ccc23)CC1,,0.429
